Only some compounds are listed: those with a hit (about 2.9% of all), similar ones and a draw of the others.
MEKK2 mut-MEK5 – signal of MEK5 binding to mutant human MEKK2 PB1 domain; 0.35% of 290,000 active; AID 1530; bead flow cytometry, Alexa488-MEK5 binding to MEKK2 mutant; percent response, % at 10 µM; in the data active means percent response above about 24%, passing the limit was not always enough
MEKK2 WT-MEK5 – raises or lowers MEK5 binding to wildtype human MEKK2 PB1 domain; binding response (% of control), % at 10 µM; Q9Y2U5; bead flow cytometry, Alexa488-MEK5 binding to MEKK2 WT; actives lie on both sides; AID 1531; 1.1% of 290,000 active; in the data active means binding response below about 67% or above about 130%; inconclusive means no clear call, values can overlap the other calls; inactive means in between
FID counter – counter-screen for HCV NS3 helicase inhibitors: DNA intercalator displacement | DNA fluorescent intercalator displacement, fluorescence | inhibition, % at 7.9 µM | 0.17% of 290,000 active | AID 1845; in the data active means inhibition above about 37%;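 further: 0% = vehicle and 100% = reference compound; higher means more ethidium bromide displaced from hairpin DNA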
dFosB act – enhances mouse delta FosB homodimer DNA binding; 0.99% of 340,000 active; activation, % at 25 µM; AID 493131; purified delta FosB, TAMRA-CDK5 oligo fluorescence polarization; percent of positive-control signal above neutral wells; P13346;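 active means mean activation above about 17%, with every replicate also reaching it, limit read from the data, passing the limit was not always enough; inconclusive means only one of the two conditions met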
MEKK3 PB1 HTS – raises or lowers MEK5 binding to the human MEKK3 PB1 domain | Q99759 | bead-based flow cytometry, Alexa488-MEK5 binding to MEKK3; actives lie on both sides; 0 = blocked by unlabeled MEK5, 100 = vehicle | binding response (% of control), % at 10 µM | 1.4% of 290,000 active;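 active means binding response more than 3 SD above or below the average of its plate-row segment, actives on both sides; inconclusive means wells at one plate position flagged as instrument error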;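 further: Alexa488 bead fluorescence after subtracting the streptavidin-only scavenger bead signal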
Target sequence (Q99759 whole entry, looked up, the tested form may be a part): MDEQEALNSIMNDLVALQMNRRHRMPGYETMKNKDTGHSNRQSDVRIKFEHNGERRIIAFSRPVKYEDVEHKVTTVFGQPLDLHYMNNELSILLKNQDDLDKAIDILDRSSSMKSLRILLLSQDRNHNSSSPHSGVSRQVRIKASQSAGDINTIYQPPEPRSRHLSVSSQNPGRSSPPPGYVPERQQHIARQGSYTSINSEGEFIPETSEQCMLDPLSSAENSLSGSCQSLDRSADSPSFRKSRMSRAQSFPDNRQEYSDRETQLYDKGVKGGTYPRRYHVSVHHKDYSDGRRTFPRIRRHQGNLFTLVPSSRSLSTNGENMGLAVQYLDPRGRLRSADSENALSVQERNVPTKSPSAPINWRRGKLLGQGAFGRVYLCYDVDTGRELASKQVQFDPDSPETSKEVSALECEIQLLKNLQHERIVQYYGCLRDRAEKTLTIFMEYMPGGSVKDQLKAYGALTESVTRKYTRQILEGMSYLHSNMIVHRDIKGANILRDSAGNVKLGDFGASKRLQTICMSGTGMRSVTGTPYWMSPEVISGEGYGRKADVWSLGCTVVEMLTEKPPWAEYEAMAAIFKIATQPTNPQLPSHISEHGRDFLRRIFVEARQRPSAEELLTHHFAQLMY
Starred values were filed as active, the others as inactive; [ ] = another dose, or the depositor's remark.

How did Cc1cc(NC(=O)c2cc([N+](=O)[O-])cc([N+](=O)[O-])c2)n(-c2ccccc2)n1 do in these assays?
MEKK2 mut-MEK5: 8; MEKK2 WT-MEK5: 30*; FID counter: 1; dFosB act: -1; MEKK3 PB1 HTS: 103

How did CCC(=O)NC(c1cccs1)c1cc([N+](=O)[O-])c2cccnc2c1O (stereo unspecified) do in these assays?
MEKK2 mut-MEK5: 0; MEKK2 WT-MEK5: 110; FID counter: -15; dFosB act: -9; MEKK3 PB1 HTS: 128*

Results for COc1ccccc1CNC(=O)C(NS(=O)(=O)c1ccc2c(c1)OCCO2)C(C)C (stereo unspecified) ?
MEKK2 mut-MEK5: -3; MEKK2 WT-MEK5: 92; FID counter: -16; dFosB act: 28*; MEKK3 PB1 HTS: 97

What do the screens show for `O=C(CN1C(=O)c2ccccc2S1(=O)=O)NCc1ccc(F)cc1`?
MEKK2 mut-MEK5: -6; MEKK2 WT-MEK5: 94; FID counter: -2; dFosB act: -6; MEKK3 PB1 HTS: 72*[inhibitor]

How did CC(=O)c1ccc(N2CCN(C(=O)c3ccc(NC(=O)C4CCCO4)cc3)CC2)cc1 (stereo unspecified) do in these assays?
MEKK2 mut-MEK5: -5; MEKK2 WT-MEK5: 87; FID counter: -25; dFosB act: 7; MEKK3 PB1 HTS: 81*[inhibitor]

How did Cc1ccc(S(=O)(=O)Nc2cc(C(=O)NCCN(C)C)ccc2N2CCCC2)cc1 do in these assays?
MEKK2 mut-MEK5: -5; MEKK2 WT-MEK5: 106; FID counter: 30; dFosB act: -2; MEKK3 PB1 HTS: 100

What do the screens show for `COc1ccc2sc(N(CCN(C)C)C(=O)/C=C/c3cccs3)nc2c1`?
MEKK2 mut-MEK5: 17; MEKK2 WT-MEK5: 132; FID counter: 4; dFosB act: inconclusive; MEKK3 PB1 HTS: 105

How did O=C(O)c1ccc(N=Nc2c(O)ccc3ncccc23)cc1 do in these assays?
MEKK2 mut-MEK5: 4; MEKK2 WT-MEK5: 96; FID counter: -27; dFosB act: -8; MEKK3 PB1 HTS: 100

What do the screens show for `COc1ccc(OC)c2sc(N(CCN(C)C)C(=O)c3ccc4ccccc4c3)nc12`?
MEKK2 mut-MEK5: 11; MEKK2 WT-MEK5: 134; FID counter: 19; dFosB act: 30*; MEKK3 PB1 HTS: 105

What do the screens show for `Cc1ccc(-c2cc(C(=O)Nc3ccc(S(=O)(=O)Nc4nccs4)cc3)c3ccccc3n2)c(C)c1`?
MEKK2 mut-MEK5: 4; MEKK2 WT-MEK5: 108; FID counter: -25; dFosB act: -7; MEKK3 PB1 HTS: 96

What do the screens show for `Cc1nc(C(C)N(C)Cc2nc(Cc3ccccc3F)no2)c(C)s1` (stereo unspecified)?
MEKK2 mut-MEK5: -21; MEKK2 WT-MEK5: 84; FID counter: -26; dFosB act: -11; MEKK3 PB1 HTS: 83

How did CCN(CC)CCN(C(=O)c1ccc(Br)s1)c1nc2cc3c(cc2s1)OCO3 do in these assays?
MEKK2 mut-MEK5: 14; MEKK2 WT-MEK5: 125; FID counter: 4; dFosB act: 1; MEKK3 PB1 HTS: 104

Results for O=C(O)c1cccc(COc2cccc3ccccc23)c1 ?
dFosB act: -9

How did COc1ccc(-c2cc3c(=O)n(CC(=O)Nc4cccc(Cl)c4)nc(C)n3n2)cc1 do in these assays?
MEKK2 mut-MEK5: 4; MEKK2 WT-MEK5: 104; FID counter: -5; dFosB act: 24*; MEKK3 PB1 HTS: 102

How did O=C(CN1CCN(c2ccc(O)cc2)CC1)Nc1cc([N+](=O)[O-])ccc1Cl do in these assays?
MEKK2 mut-MEK5: 19; MEKK2 WT-MEK5: 15*; FID counter: 5; dFosB act: -2; MEKK3 PB1 HTS: 96

How did Cc1cc(C)c(NC(=O)Cn2cnc3c(oc4ccccc43)c2=O)c(C)c1 do in these assays?
MEKK2 mut-MEK5: -2; MEKK2 WT-MEK5: 99; FID counter: -14; dFosB act: 52*; MEKK3 PB1 HTS: 99

How did COc1ccc(NC(=O)C2CCCNC2)cc1OCC(C)C (stereo unspecified) do in these assays?
MEKK2 mut-MEK5: 7; MEKK2 WT-MEK5: 112; FID counter: 16; dFosB act: -5; MEKK3 PB1 HTS: 105

What do the screens show for `CCOC(=O)c1ccc(NC(=O)C(C)Sc2nc(O)c(-c3ccccc3)c(=O)[nH]2)cc1` (stereo unspecified)?
MEKK2 mut-MEK5: 3; MEKK2 WT-MEK5: 99; FID counter: -17; dFosB act: -2; MEKK3 PB1 HTS: 102

How did COc1ccc(-c2cc(C(F)(F)F)c3c(n2)sc2c(O)cc(=O)[nH]c23)c(OC)c1 do in these assays?
MEKK2 mut-MEK5: -2; MEKK2 WT-MEK5: 88; FID counter: -14; dFosB act: -14; MEKK3 PB1 HTS: 103

How did O=C(CNC(=O)c1ccccc1Br)N/N=C/c1cc(Br)ccc1O do in these assays?
MEKK2 mut-MEK5: -1; MEKK2 WT-MEK5: 112; FID counter: -3; dFosB act: 32*; MEKK3 PB1 HTS: 112

How did CC(=O)c1cccc(NC(=O)c2cccc(N3C(=O)c4ccccc4C3=O)c2)c1 do in these assays?
MEKK2 mut-MEK5: 0; MEKK2 WT-MEK5: 98; FID counter: -23; dFosB act: 31*; MEKK3 PB1 HTS: 103

Results for Cc1ccnc(N/C=C(/NC(=O)c2ccccc2)C(=O)N/N=C\c2ccc(Cl)cc2)n1 ?
MEKK2 mut-MEK5: -27; MEKK2 WT-MEK5: 74; FID counter: -17; dFosB act: 19*; MEKK3 PB1 HTS: 81

What do the screens show for `Cc1ccc(NC(=O)NNC(=O)c2cc3ccccc3cc2O)cc1`?
MEKK2 mut-MEK5: 2; MEKK2 WT-MEK5: 101; FID counter: -4; dFosB act: 93*; MEKK3 PB1 HTS: 97

What do the screens show for `CN(C)c1nc(-c2cn(CCC#N)c3ccccc23)cs1`?
MEKK2 mut-MEK5: -6; MEKK2 WT-MEK5: -15*; FID counter: 5; dFosB act: -7; MEKK3 PB1 HTS: 97

What do the screens show for `C#CCOCCOCCOCCNc1nc(N2CCN(C(=O)[C@H](CCCCN)n3cc(C(N)COC(=O)C(F)(F)F)nn3)CC2)nc(N2CCN(C(=O)[C@H](CCCCN)n3cc(C(N)CC(C)C)nn3)CC2)n1` (stereo partly specified)?
MEKK2 mut-MEK5: 21; MEKK2 WT-MEK5: 150*; MEKK3 PB1 HTS: 101

How did CN(C)c1ccc(NC(=O)c2sc(SCC(=O)Nc3nccs3)nc2N)cc1 do in these assays?
MEKK2 mut-MEK5: -5; MEKK2 WT-MEK5: 92; FID counter: -9; dFosB act: -3; MEKK3 PB1 HTS: 98

What do the screens show for `Cc1ccc(S(=O)(=O)N2CCN(CC(=O)N/N=C\c3ccc(O)c(O)c3)CC2)cc1`?
MEKK2 mut-MEK5: 28; MEKK2 WT-MEK5: 117; FID counter: -17; dFosB act: -16; MEKK3 PB1 HTS: 125

What do the screens show for `O=C(Nc1cccc(-n2cccn2)c1)C1CCCN(Cc2cc3ccccc3[nH]2)C1` (stereo unspecified)?
MEKK2 mut-MEK5: 24*; MEKK2 WT-MEK5: 139*; FID counter: 3; dFosB act: 0; MEKK3 PB1 HTS: 104

What do the screens show for `C#CCOCCOCCOCCNc1nc(N2CCN(C(=O)[C@H](Cc3ccc(O)cc3)n3cc([C@@H](N)C(C)CC)nn3)CC2)nc(N2CCN(C(=O)[C@H](CCCCN)n3cc([C@@H](N)CO)nn3)CC2)n1` (stereo partly specified)?
MEKK2 mut-MEK5: 18; MEKK2 WT-MEK5: 131; FID counter: 44*; dFosB act: 0; MEKK3 PB1 HTS: 108

How did Cc1cnc(C(=O)OCC(=O)Nc2ccc(Br)cc2F)cn1 do in these assays?
dFosB act: 0

Results for COc1ccc(CCNC(=O)C2CCCN(S(=O)(=O)c3cc(C)ccc3OC)C2)cc1OC (stereo unspecified) ?
MEKK2 mut-MEK5: -7; MEKK2 WT-MEK5: 99; FID counter: -42; dFosB act: -9; MEKK3 PB1 HTS: 99

Results for Nc1cc(S(=O)(=O)N2CCCCC2)ccc1Oc1ccccc1 ?
MEKK2 mut-MEK5: -2; MEKK2 WT-MEK5: 96; FID counter: -17; dFosB act: -6; MEKK3 PB1 HTS: 98

What do the screens show for `CCOc1cc(/C=C(\C#N)C(N)=O)ccc1OCc1c(C)no[n+]1[O-]`?
MEKK2 mut-MEK5: -4; MEKK2 WT-MEK5: 99; FID counter: 0; dFosB act: -6; MEKK3 PB1 HTS: 102

Screening results (PubChem BioAssay)
